Assay results published in PubChem BioAssay (NCI).
Compounds without any hit were thinned out: in the full panel of roughly 79,000, 15% have a hit. Calls of active or inactive are those of the source. No stated cut-off is given here; in the data, active means growth inhibition above about 70%; inactive means the rest.

Legend:
[1] = NCI Yeast Anticancer Drug Screen. Data for the rad52 strain (AID 147);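 further: 0% = growth of vehicle-treated control cultures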; conditions: S. cerevisiae rad52 mutant growth inhibition, active compounds read high
Outline: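 Yeast strain carrying a DNA damage repair alteration was exposed to test compounds. Growth inhibition was measured relative to vehicle-treated controls.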

[2] = NCI Yeast Anticancer Drug Screen. Data for the wt1 strain (AID 149);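 further: 0% = growth of vehicle-treated wt1 cultures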; conditions: S. cerevisiae wt1 strain (SPY 50644) growth inhibition, active compounds read high
Outline: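 Each compound is tested on wt1 yeast and the loss of growth versus vehicle gives the inhibition value.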

[3] = NCI Yeast Anticancer Drug Screen. Data for the rad50EPP+ strain (AID 151);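 further: 0% = growth of vehicle-treated control cultures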; conditions: S. cerevisiae rad50 mutant strain, active compounds read high
Outline: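 Yeast strain carrying rad50 alteration (rad50EPP+) exposed to compounds; growth inhibition measured relative to vehicle-treated controls.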

[4] = NCI Yeast Anticancer Drug Screen. Data for the mgt1 strain (AID 153); conditions: S. cerevisiae mgt1 mutant growth inhibition, active compounds read high
Outline: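 Yeast mgt1 strain (DNA repair/cell-cycle alteration panel) exposed to compounds; growth inhibition measured relative to vehicle-treated controls.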

[5] = NCI Yeast Anticancer Drug Screen. Data for the rad50 strain (AID 155);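 further: 0% = growth of vehicle-only cultures of the same strain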; conditions: S. cerevisiae rad50 strain growth inhibition, active compounds read high
Outline: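 Vehicle-treated cultures provide the reference for the growth inhibition reported for compound-exposed, repair-deficient yeast.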

[6] = NCI Yeast Anticancer Drug Screen. Data for the mec2-1 strain (AID 157); conditions: S. cerevisiae mec2-1 strain, active compounds read high
Outline: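 mec2-1 yeast strain, carrying an alteration in DNA damage repair or cell cycle control, was exposed to compounds; growth inhibition was measured relative to vehicle-treated controls.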

[7] = NCI Yeast Anticancer Drug Screen. Data for the rad14 strain (AID 159);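 further: 0% = growth of vehicle-treated control cultures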; conditions: S. cerevisiae rad14 strain growth inhibition, active compounds read high
Outline: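 Inhibition of growth is reported for a repair-deficient yeast mutant following compound treatment, calculated relative to cultures that received vehicle.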

[8] = NCI Yeast Anticancer Drug Screen. Data for the sgs1 mgt1 strain (AID 161);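 further: 0% = growth of cultures given vehicle only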; conditions: S. cerevisiae sgs1 mgt1 strain, active compounds read high
Outline: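 Percent growth inhibition was derived by comparing compound-exposed mutant yeast with vehicle-exposed cultures. The strain carries alterations in DNA damage repair.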

[9] = NCI Yeast Anticancer Drug Screen. Data for the cln2 rad14 strain (AID 165);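 further: 0% = growth equal to vehicle treated cultures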; conditions: S. cerevisiae cln2 rad14 strain, active compounds read high
Outline: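 Yeast carrying cln2 and rad14 alterations (cell cycle control and DNA damage repair) were exposed to compounds. Growth inhibition was measured against vehicle-treated controls.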

[10] = NCI Yeast Anticancer Drug Screen. Data for the bub3 strain (AID 167); conditions: S. cerevisiae bub3 mutant strain, active compounds read high
Outline: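 Mutant yeast screening strain plus compound; vehicle-treated cultures serve as the 0% inhibition reference.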

[11] = NCI Yeast Anticancer Drug Screen. Data for the mlh1 strain (AID 171);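 further: 0% = growth of vehicle-treated control cultures of the same strain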; conditions: S. cerevisiae mlh1 strain growth inhibition, active compounds read high
Outline: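 Yeast carrying a defined genetic alteration in DNA damage repair or cell cycle control were exposed to test compounds. Growth inhibition was measured relative to vehicle-treated controls.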

[12] = NCI Yeast Anticancer Drug Screen. Data for the sgs1 strain (AID 173);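 further: 0% = growth of vehicle-only control cultures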; conditions: S. cerevisiae sgs1 mutant, active compounds read high
Outline: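 Yeast mutant strains carrying defined defects in DNA damage repair or cell cycle control were exposed to test compounds. Growth inhibition was scored against vehicle-treated controls.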

[13] = NCI Yeast Anticancer Drug Screen. Data for the mlh1 rad18 strain (AID 175); conditions: S. cerevisiae mlh1 rad18 strain growth inhibition, active compounds read high
Outline: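 Growth inhibition of the yeast strain was measured after compound exposure and expressed relative to vehicle-treated controls. The strain carries defined defects in DNA damage repair.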

[14] = NCI Yeast Anticancer Drug Screen. Data for the rad18 strain (AID 177); conditions: S. cerevisiae rad18 mutant growth inhibition, active compounds read high
Outline: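 Yeast carrying a defined DNA damage repair alteration were exposed to compounds. Growth inhibition was expressed relative to vehicle-treated controls.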

[15] = at 5.0 µM (retest, dose inferred, filed as 0.5)
[16] = at 50.0 µM (retest, dose inferred, filed as 5.0)

Measured: growth inhibition

CC(C)CC(NC(=O)C(N)C(C)C)C(=O)NC(CCCCN)C(=O)Nc1ccc(N(CCCl)CCCl)cc1 (stereo not drawn)
active: [5]; [16] 92%
inactive: [1]; at 1.2 µM 8% | [1]; at 3.7 µM 28% | [1]; at 11.0 µM 32% | [1]; at 33.0 µM 23% | [1]; at 100.0 µM 18% | [2]; at 1.2 µM -16% | [2]; at 3.7 µM -10% | [2]; at 11.0 µM -15% | [2]; at 33.0 µM -11% | [2]; at 100.0 µM -18% | [3]; at 1.2 µM 10% | [3]; at 3.7 µM 9% | [3]; at 11.0 µM 13% | [3]; at 33.0 µM 7% | [3]; at 100.0 µM 12% | [4]; at 1.2 µM -6% | [4]; at 3.7 µM -16% | [4]; at 11.0 µM -17% | [4]; at 33.0 µM -5% | [4]; at 100.0 µM -21% | [5]; at 1.2 µM 8% | [5]; at 3.7 µM 10% | [5]; [15] 38% | [5]; at 11.0 µM 8% | [5]; at 33.0 µM 0% | [5]; at 50.0 µM 16.4% | [5]; at 100.0 µM 2% | [6]; at 1.2 µM -21% | [6]; at 3.7 µM -17% | [6]; [15] 19% | [6]; at 11.0 µM -18% | [6]; at 33.0 µM -17% | [6]; [16] 22% | [6]; at 50.0 µM -7.45% | [6]; at 100.0 µM -16% | [7]; at 1.2 µM -2% | [7]; at 3.7 µM 0% | [7]; at 11.0 µM -2% | [7]; at 33.0 µM -2% | [7]; at 100.0 µM -8% | [8]; [15] 21% | [8]; [16] 34% | [8]; at 50.0 µM -48.5% | [9]; [15] 13% | [9]; [16] 25% | [9]; at 50.0 µM -7.1% | [10]; at 1.2 µM -23% | [10]; at 3.7 µM -16% | [10]; [15] 25% | [10]; at 11.0 µM -16% | [10]; at 33.0 µM -13% | [10]; [16] 17% | [10]; at 50.0 µM -28.2% | [10]; at 100.0 µM -25% | [11]; at 1.2 µM -1% | [11]; at 3.7 µM 9% | [11]; at 11.0 µM -3% | [11]; at 33.0 µM -5% | [11]; at 100.0 µM -19% | [12]; at 1.2 µM -4% | [12]; at 3.7 µM 10% | [12]; at 11.0 µM 8% | [12]; at 33.0 µM -3% | [12]; at 100.0 µM 3% | [13]; [15] 19% | [13]; [16] 37% | [13]; at 50.0 µM -44.7% | [14]; at 1.2 µM -7% | [14]; at 3.7 µM -12% | [14]; at 11.0 µM -16% | [14]; at 33.0 µM -20% | [14]; at 100.0 µM -23%
